Experiment [1] is described as follows: Nuclear factor erythroid 2-related factor 2/antioxidant responsive element (Nrf2/ARE) small molecule agonists: luciferase reporter gene qHTS assay in human keratinocytes (AID 1919969). Also: nearly all actives have a fitted effect of over 35% in size. Also: potency is read from the fitted curve at half-maximal effect. A general note: In a reporter assay the amount or activity of a reporter protein is the signal.
In experiment [2] the target is Gonadotropin-releasing hormone receptor (Homo sapiens) (UniProt P30968). As to the kind of experiment: Human gonadotropin-releasing hormone receptor (GnRHR) small molecule agonists, calcium flux assay in GnRHR-HEK293 cells (AID 1920063). Also: nearly all actives have a fitted effect of over 35% in size. Also: potency is read from the fitted curve at half-maximal effect. Put shortly: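 We seeded human GnRHR-expressing HEK293 cells for 18 hours, loaded them with calcium dye for an hour at 37 C, added test compounds, and recorded fluorescence intensity kinetically for three minutes.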
(In general: Calcium assays in cells follow changes in intracellular calcium, usually with a dye or a luminescent sensor.)

The target of experiment [3] is KiSS-1 receptor (Homo sapiens) (UniProt Q969F8). Nature of the experiment: Human kisspeptin (KISS1R) small molecule agonists, calcium flux assay in KISS1R-HEK293 cells (AID 1920064; active = well fitted activation curve with a large enough effect in the repeat runs). In outline:
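Kinetic calcium assay, 1 s sampling over 3 min at Ex/Em 480/540, in HEK293 cells engineered with human KISS1R; compounds delivered in DMSO after 1 h dye loading.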

A short description of experiment [4]: G protein-coupled receptor (GPCR) small molecule agonists, calcium flux assay: HEK293 wild type cell line counter screen (AID 1920065). In outline: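 Calcium-sensitive dye, loaded 1 h at 37 C into cells cultured 18 h, reports compound-evoked calcium release as fluorescence (Ex/Em 480/540), measured over 3 min. Agonist mode; 15-point titrations, triplicate.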

Experiment [5] is described as follows: p53 small molecule agonists, cell-based qHTS assay with human liver microsomes (AID 1963577).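 Also: p53 response element beta-lactamase reporter cells with liver microsomes plus NADPH.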 Put shortly:
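With metabolic activation: human liver microsomes (0.5 mg/mL final) plus NADPH (0.5 mg/mL final) added alongside compounds to p53RE-bla cells; 16 h 37 C exposure; beta-lactamase read by LiveBLAzer fluorescence.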
(In general: In qHTS, concentration-response curves come from the screen itself.)

Experiment [6] in a line: p53 small molecule agonists, cell-based qHTS assay with rat liver microsomes (AID 1963578). In outline: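 Metabolic activation by rat liver microsomes and NADPH, each 0.5 mg/mL final, added right after compounds to p53RE-bla reporter cells (4,000/well, plated 5 h earlier). 16 h at 37 C, then LiveBLAzer substrate for 2 h at room temperature in the dark; fluorescence read-out.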

Experiment [7] is described as follows: p53 small molecule agonists, cell-based qHTS assay with human liver microsomes: qHTS cell viability counter screen (AID 1963579). Also: nearly all actives have a fitted effect of over 45% in size. Also: potency is read from the fitted curve at half-maximal effect. In outline: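 Metabolic activation used human liver microsomes and NADPH, both 0.5 mg/mL final, over 16 hours at 37 C on p53RE-bla cells (4,000/well). Cytotoxicity measured by CellTiter-Glo luminescence, 30 min at room temperature.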

The nature of experiment [8]: p53 small molecule agonists, cell-based qHTS assay with rat liver microsomes: qHTS cell viability counter screen (AID 1963580). Also: nearly all actives have a fitted effect of over 45% in size. In outline:
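p53RE-bla HCT-116 cells were exposed 16 h at 37 C to compounds with rat liver microsomes (0.5 mg/mL) and NADPH (0.5 mg/mL). Viability was measured in the same wells as ATP content by CellTiter-Glo luminescence.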

Experiment [9] in a line: p53 small molecule agonists, cell-based qHTS assay: qHTS cell viability counter screen (AID 1963581). Also: nearly all actives have a fitted effect of over 45% in size. Also: potency is read from the fitted curve at half-maximal effect. Put shortly: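 Following 5 h attachment, HCT-116 p53RE-bla cells took up compound for 16 h at 37 C; the reporter was read with B/G FRET substrate (2 h RT), and viability then via CellTiter-Glo ATP luminescence.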
Experiment [10] is described as follows: p53 small molecule agonists, cell-based qHTS assay (AID 1963582; active = well fitted activation curve with a large enough effect in the signal ratio in the repeat runs, not every such curve was filed as active; the % refers to the signal ratio). Put shortly:
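In this cell-based concentration-response screen, a p53 response element drives beta-lactamase; cells received DMSO-borne compounds after 5 h culture and were incubated a further 16 h before FRET substrate development.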

Experiment [11] addresses 5-hydroxytryptamine receptor 2A (Homo sapiens) (UniProt P28223). Nature of the experiment: 5-hydroxytryptamine receptor 2A (HTR2A) small molecule antagonists, cell-based qHTS assay (AID 1963586). Also: nearly all actives have a fitted effect of over 45% in size. Also: potency is read from the fitted curve at half-maximal effect. Put shortly: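 Antagonist-mode intracellular calcium assay: DOI (4 nM) added after 5 min compound pre-incubation at room temperature to dye-loaded HTR2A-CHO cells. Fluorescence followed for 3 min, sampled every second.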

For experiment [12] the target is unchanged. As to the kind of experiment: 5-hydroxytryptamine receptor 2A (HTR2A) small molecule agonists, cell-based qHTS assay (AID 1963587). Also: nearly all actives have a fitted effect of over 30% in size. Also: potency is read from the fitted curve at half-maximal effect. In outline:
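CHO cells stably expressing human HTR2A, plated 18 h, loaded with calcium dye 1 h at 37 C. Agonist mode: compounds added and intracellular calcium fluorescence recorded kinetically for 2 min at 1 sec intervals.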

Experiment [13] has as its target Muscarinic acetylcholine receptor M1 (Homo sapiens) (UniProt P11229). As to the kind of experiment: Cholinergic receptor muscarinic 1 (CHRM1) small molecule antagonists, cell-based qHTS assay (AID 1963588). Also: nearly all actives have a fitted effect of over 40% in size. Also: potency is read from the fitted curve at half-maximal effect. In outline:
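CHRM1-CHO calcium-flux assay, antagonist mode. Cells were seeded 18 h, dye-loaded 1 h at 37 C and given compound for 5 min at RT, then acetylcholine was added at 50nM. FDSS fluorescence was read 3 min; 15 concentrations, three runs.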

Experiment [14] has the same target. As to the kind of experiment: Cholinergic receptor muscarinic 1 (CHRM1) small molecule agonists, cell-based qHTS assay (AID 1963589). Also: nearly all actives have a fitted effect of over 35% in size. Put shortly: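 Measures agonist-induced intracellular calcium rise. Stable human CHRM1 CHO line, 1 h dye load at 37 C, compounds from DMSO, kinetic fluorescence read.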
The nature of experiment [15]: cAMP Responsive Elements (CRE) small molecule agonists, cell-based qHTS assay (AID 1963590). Put shortly:
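A CRE-responsive beta-lactamase reporter in HEK 293T cells was used. Treatment ran 3 h at 37 C; detection used LiveBLAzer B/G FRET substrate for 2 h at room temperature.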

In experiment [16] the target is Beta-2 adrenergic receptor (Homo sapiens) (UniProt P07550). As to the kind of experiment: Adrenergic beta2 receptor (ADRB2) small molecule antagonists, cell-based qHTS assay (AID 1963592). Also: series mostly up to about 92 µM; nearly all actives have a fitted effect of over 50% in size. Put shortly:
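Cells (CHO, stable ADRB2 overexpression) incubated 18-20hr at 37C; compounds added from DMSO; agonist mix (1nM isoproterenol, 100uM IBMX, 25uM Ro-20-1724) added; 0.5hr RT; d2-cAMP and anti-cAMP-cryptate added; 1hr RT; 665/615 nm read.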

The target is the same in experiment [17]. Nature of the experiment: Adrenergic beta2 receptor (ADRB2) small molecule agonists, cell-based qHTS assay (AID 1963593).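 Also: CHO cells stably overexpressing human ADRB2.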 Put shortly:
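CHO cells stably over-expressing ADRB2 were plated overnight at 37C, then dosed with compounds plus a stimulation mix containing 100uM IBMX and 25uM Ro-20-1724 for 0.5hr at room temperature. cAMP was measured by HTRF competition, 1hr.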

The target in experiment [18] is D(2) dopamine receptor (Homo sapiens) (UniProt P14416). As to the kind of experiment: Dopamine D2 receptor (DRD2) small molecule agonists, cell-based qHTS assay (AID 1963594). Also: nearly all actives have a fitted effect of over 35% in size. Put shortly:
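HEK293 cells stably expressing human DRD2, pre-treated with PDE inhibitor Ro20-1724 (0.1 mM final) and compound 10 min at room temperature, then stimulated with NKH477 (200nM […]) for 30 min. cAMP read by HTRF (665/620 nm).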

The nature of experiment [19]: cAMP Responsive Elements (CRE) small molecule antagonists, cell-based qHTS assay (AID 1963591; active = well fitted inhibition curve with a large enough effect in the signal ratio in the repeat runs, not every such curve was filed as active; the % refers to the signal ratio). In outline:
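HEK293T cells carrying a CRE-driven beta-lactamase reporter receive compound and NKH477 (0.25 uM final) for 3 h. Fluorescence from LiveBLAzer B/G FRET substrate is read after 2 h at room temperature.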

The target in experiment [20] is D(2) dopamine receptor (Homo sapiens) (UniProt P14416). Nature of the experiment: Dopamine D2 receptor (DRD2) small molecule antagonists, cell-based qHTS assay (AID 1963595; active = well fitted inhibition curve with a large enough effect in the signal ratio in the repeat runs, with a control signal flat; the % refers to the signal ratio; also: potency is read from the fitted curve at half-maximal effect). Put shortly:
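Readout: HTRF cAMP, cAMP-d2 competing with cellular cAMP for anti-cAMP cryptate, read after 1 h. Cells: DRD2-HEK293. Conditions: 0.1 mM Ro20-1724, 12 nM quinpirole, 200 nM NKH477, 30 min RT.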

Results filed as inconclusive are left out. Activity calls are given as the source filed them. Unless noted, calls follow the shape of the full dose curve.

KiSS-1 receptor (Homo sapiens), sequence (Q969F8 whole entry, looked up): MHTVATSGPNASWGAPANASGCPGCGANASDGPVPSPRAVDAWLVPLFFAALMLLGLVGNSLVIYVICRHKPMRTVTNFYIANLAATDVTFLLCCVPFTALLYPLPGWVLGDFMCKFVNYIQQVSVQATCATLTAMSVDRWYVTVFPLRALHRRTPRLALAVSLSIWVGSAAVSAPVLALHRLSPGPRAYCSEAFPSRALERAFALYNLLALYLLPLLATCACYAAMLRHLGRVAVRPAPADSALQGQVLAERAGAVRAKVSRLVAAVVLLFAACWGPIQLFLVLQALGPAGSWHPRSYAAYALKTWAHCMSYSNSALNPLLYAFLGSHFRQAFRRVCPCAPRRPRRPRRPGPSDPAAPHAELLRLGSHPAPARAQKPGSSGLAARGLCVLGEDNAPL
D(2) dopamine receptor (Homo sapiens), sequence (P14416 whole entry, looked up): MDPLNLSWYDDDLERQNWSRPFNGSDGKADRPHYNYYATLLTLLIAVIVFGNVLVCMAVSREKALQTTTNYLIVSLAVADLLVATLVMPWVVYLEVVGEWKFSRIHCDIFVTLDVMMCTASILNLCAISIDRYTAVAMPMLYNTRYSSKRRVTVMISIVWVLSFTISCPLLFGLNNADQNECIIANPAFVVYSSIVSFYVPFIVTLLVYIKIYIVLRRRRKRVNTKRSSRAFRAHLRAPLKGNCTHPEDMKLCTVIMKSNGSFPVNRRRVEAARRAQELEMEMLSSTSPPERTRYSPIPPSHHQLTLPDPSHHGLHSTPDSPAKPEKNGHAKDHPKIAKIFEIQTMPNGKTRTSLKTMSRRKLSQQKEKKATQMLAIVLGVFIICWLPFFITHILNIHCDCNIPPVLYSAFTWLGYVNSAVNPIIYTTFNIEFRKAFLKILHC
5-hydroxytryptamine receptor 2A (Homo sapiens), sequence (P28223 whole entry, looked up): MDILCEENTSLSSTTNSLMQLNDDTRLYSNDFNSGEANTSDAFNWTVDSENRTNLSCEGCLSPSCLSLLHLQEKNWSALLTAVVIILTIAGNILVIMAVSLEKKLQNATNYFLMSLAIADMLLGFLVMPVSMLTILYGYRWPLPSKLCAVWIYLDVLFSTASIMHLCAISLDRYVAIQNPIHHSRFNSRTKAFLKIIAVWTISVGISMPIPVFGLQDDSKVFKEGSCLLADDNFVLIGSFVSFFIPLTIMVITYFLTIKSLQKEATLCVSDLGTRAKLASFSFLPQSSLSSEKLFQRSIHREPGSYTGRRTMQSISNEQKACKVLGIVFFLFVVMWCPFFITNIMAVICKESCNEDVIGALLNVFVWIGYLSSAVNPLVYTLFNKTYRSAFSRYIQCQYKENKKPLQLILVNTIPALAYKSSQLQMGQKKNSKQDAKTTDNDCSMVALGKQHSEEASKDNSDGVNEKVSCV
Muscarinic acetylcholine receptor M1 (Homo sapiens), sequence (P11229 whole entry, looked up): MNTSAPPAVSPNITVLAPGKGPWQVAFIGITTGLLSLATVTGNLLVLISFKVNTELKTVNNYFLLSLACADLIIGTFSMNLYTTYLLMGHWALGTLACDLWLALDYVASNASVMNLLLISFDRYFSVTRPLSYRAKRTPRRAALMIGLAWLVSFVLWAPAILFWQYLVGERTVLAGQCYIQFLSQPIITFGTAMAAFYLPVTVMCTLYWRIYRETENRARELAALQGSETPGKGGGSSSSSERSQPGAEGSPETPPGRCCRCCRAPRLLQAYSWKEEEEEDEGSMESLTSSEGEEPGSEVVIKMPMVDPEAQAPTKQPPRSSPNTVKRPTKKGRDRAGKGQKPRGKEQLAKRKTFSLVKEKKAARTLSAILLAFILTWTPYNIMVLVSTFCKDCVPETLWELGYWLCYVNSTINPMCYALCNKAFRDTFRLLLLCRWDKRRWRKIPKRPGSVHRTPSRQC
Beta-2 adrenergic receptor (Homo sapiens), sequence (P07550 whole entry, looked up): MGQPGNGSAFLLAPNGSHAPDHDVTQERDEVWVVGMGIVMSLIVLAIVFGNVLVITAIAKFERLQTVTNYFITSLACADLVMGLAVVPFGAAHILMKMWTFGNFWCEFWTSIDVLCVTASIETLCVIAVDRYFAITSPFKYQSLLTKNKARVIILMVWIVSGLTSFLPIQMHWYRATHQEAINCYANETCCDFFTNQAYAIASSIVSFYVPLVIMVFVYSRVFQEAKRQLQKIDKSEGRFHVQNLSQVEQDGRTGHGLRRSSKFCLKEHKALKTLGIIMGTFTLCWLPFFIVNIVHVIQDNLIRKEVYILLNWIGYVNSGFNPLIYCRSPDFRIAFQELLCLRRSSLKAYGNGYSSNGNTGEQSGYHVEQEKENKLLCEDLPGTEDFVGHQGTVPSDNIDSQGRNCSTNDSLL
Gonadotropin-releasing hormone receptor (Homo sapiens), sequence (P30968 whole entry, looked up): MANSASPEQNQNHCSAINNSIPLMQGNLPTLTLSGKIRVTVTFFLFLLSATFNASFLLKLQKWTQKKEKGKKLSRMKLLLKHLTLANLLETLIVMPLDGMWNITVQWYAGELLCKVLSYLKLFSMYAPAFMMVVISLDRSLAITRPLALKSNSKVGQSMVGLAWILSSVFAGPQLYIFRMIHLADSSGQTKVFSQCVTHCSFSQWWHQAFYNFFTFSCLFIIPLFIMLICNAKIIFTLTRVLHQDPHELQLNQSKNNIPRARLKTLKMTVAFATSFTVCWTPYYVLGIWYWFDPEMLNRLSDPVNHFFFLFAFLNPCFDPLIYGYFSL

Regarding `O=C(CCCCCCC(=O)Nc1ccccc1)NO`, the Potency in experiment [1] was 8.41 µM (active). For the same molecule, the Potency result in experiment [2], in [3], in experiment [4], in [5], in experiment [6] and in experiment [7] was “inactive” each time. The Potency entry in experiment [8], in experiment [9], in experiment [10], in experiment [11], in [12] and in experiment [13] was “inactive” throughout. In addition, the Potency result in experiment [14], in experiment [15], in experiment [16], in experiment [17] and in experiment [18] was “inactive” in each case.

Regarding `Nc1ccc(N=Nc2ccc(N)cc2)cc1`, the Potency entry in [1], in experiment [2], in experiment [3], in experiment [4], in experiment [5] and in experiment [6] was “inactive” throughout. For the same molecule, the Potency result in [7], in [8], in experiment [9], in experiment [10], in experiment [11] and in [12] was “inactive” each time. Further, the Potency entry in [13], in experiment [14], in [15], in experiment [19], in experiment [16] and in experiment [18] was “inactive” each time. Also, the Potency entry in [20] is “inactive”.

`C[C@H](CCC(=O)O)[C@H]1CC[C@H]2[C@@H]3[C@H](O)C[C@@H]4C[C@H](O)CC[C@]4(C)[C@H]3CC[C@]12C`: the Potency entry in experiment [4], in experiment [5], in [6], in experiment [7], in [8] and in [9] was “inactive” throughout. Besides, the Potency entry in [10], in experiment [13], in [16] and in experiment [20] was “inactive” throughout.

As to `C1=CC2C3C=CC(C3)C2C1` (stereo unspecified), the Potency entry in experiment [4], in [6], in [10], in [13], in experiment [15] and in experiment [19] was “inactive” in each case. Moreover, in experiment [16], the Potency result is “inactive”. In addition, the Potency in experiment [12] was 54 µM (active).

With `CCOc1nc2cccc(C(=O)OC(C)OC(=O)OC3CCCCC3)c2n1Cc1ccc(-c2ccccc2-c2nn[nH]n2)cc1` (stereo unspecified), the Potency entry in experiment [4], in experiment [5], in experiment [6], in experiment [11], in experiment [13] and in experiment [14] was “inactive” throughout. The Potency entry in experiment [16], in experiment [17] and in experiment [20] was “inactive” in each case. Moreover, the Potency in experiment [7] is 12.9 µM (active); in [9], 14.5 µM (active).

As to `O=[N+]([O-])C1(Br)COCOC1`, the Potency in experiment [1] is 24.3 µM (active); in experiment [2], 38.9 µM (active). Besides, the Potency entry in experiment [3], in experiment [4], in [5], in [6], in [7] and in experiment [8] was “inactive” each time. The Potency entry in experiment [9], in experiment [10], in [11], in experiment [14], in [15] and in experiment [16] was “inactive” throughout. Besides, the Potency entry in [17] and in experiment [20] was “inactive” throughout.

On to `COc1ccc(OC(F)(F)F)cc1CN[C@H]1CCCN[C@H]1c1ccccc1`, for which the Potency result in experiment [1], in experiment [2], in [3], in experiment [4], in experiment [5] and in [6] was “inactive” throughout. Besides, the Potency entry in [7], in experiment [8], in [9], in experiment [10], in [11] and in [13] was “inactive” each time. Moreover, the Potency result in experiment [14], in experiment [16] and in [17] was “inactive” each time.

`OCCN1CCN(CC/C=C2/c3ccccc3Sc3ccc(C(F)(F)F)cc32)CC1`: the Potency entry in [1], in [2], in experiment [3], in experiment [4], in experiment [5] and in experiment [6] was “inactive” in each case. The Potency entry in experiment [7], in experiment [8], in experiment [9], in experiment [10] and in [14] was “inactive” in each case. Moreover, the Potency in [11] is 0.13 µM (active); in experiment [13], 3.65 µM (active); in experiment [20], 0.168 µM (active).
